Assay results: PubChem BioAssay AID652057 (Broad Institute, 2013)
The whole screen tested about 1,400 compounds, of which about 1,000 (71%) were called active. The set was probably picked from earlier hits. Only a sample is shown. Potency and affinity values are given separately. Unmarked numbers belong to inactive results. The rule behind the calls is not given here.

assay: inhibitors of HIV Env-driven cell fusion, dose response, cherry-pick (AID 652057); conditions: HeLa-JRFL Env/CEM21 cell fusion, luciferase; series mostly up to 35 µM; activity change, negative = inhibition: at the top concentration

Row | Compound | activity change, negative = inhibition
1 | C=CC[n+]1c(-c2ccc(C)cc2)csc1NNC(=O)Nc1ccccc1 | -18.4% [at 16 µM]
2 | NC(=S)c1ccc(OCCCc2ccccc2)cc1 | 19.6%
3 | O=C1c2cccc(OCc3ccc(F)cc3)c2CCN1Cc1ccccc1 | -36.6%
4 | O=C(C[C@H]1C[C@@H]2c3cc(NC(=O)C4CCC4)ccc3O[C@@H]2[C@@H](CO)O1)NCc1ccc2c(c1)OCO2 | 24.8%
5 | C=CCOc1c(Br)cc(CNc2ccc(NC(=O)C(C)C)c(OC)c2)cc1OC | 15.3%
6 | CC1(C)N=C(N)N=C(N)N1CCCCc1ccccc1 | -26.4%
7 | COc1cc(-c2c(-c3cc(OC)c(OC)c(OC)c3)noc2C)ccc1F | 54.8%
8 | O=C(CNC(=O)c1cccc(-n2cccc2)c1)Nc1ccccc1Br | 5.83%
9 | COc1ccccc1S(=O)(=O)Nc1ccc2c(c1)C(=O)N(C)C[C@@H](OC)[C@@H](C)CN[C@@H](C)CO2 | 11.4%
10 | CCCNC(=O)C[C@H]1C[C@H]2c3cc(NC(=O)CN(C)C)ccc3O[C@H]2[C@@H](CO)O1 | 15.8%
11 | COc1ccc(NC(=O)c2ccc(Cl)c(S(=O)(=O)N3CCc4ccccc4C3)c2)cn1 | -27.9%
12 | O=C(Nc1ccc(F)cc1)Nc1ccc2c(c1)[C@@H]1C[C@H](CC(=O)N3CCCCC3)O[C@@H](CO)[C@@H]1O2 | -5.66%
13 | COc1ccccc1Oc1ccc(S(=O)(=O)NCc2ccccn2)cc1 | -14.1%
14 | O=C(Nc1ccc(Oc2ccccc2)cc1)c1csc([C@H]2C[C@H](O)[C@@H](CO)O2)n1 | -10.4%
15 | COc1ccc(OC)c(-c2cc(C(=O)Nc3c(C)nn(Cc4ccc(Cl)cc4)c3C)no2)c1 | -26%
16 | CCCCS(=O)(=O)N1CCN(C(=O)C(=O)c2cccc(C(F)(F)F)c2)CC1 | 10.8%
17 | CCS(=O)(=O)Nc1ccc2c(c1)C(=O)N(C)C[C@H](OC)[C@@H](C)CN(C(=O)C1CCC1)[C@H](C)CO2 | 12.2%
18 | CN(C)Cc1cn(CC[C@@H]2CC[C@H](N)[C@H](CO)O2)nn1 | 24.1%
19 | Nc1nonc1C(=O)NCCNCc1cc(Br)ccc1OCc1ccccc1F | -12.6%
20 | CN1CCN(C(=O)C[C@H]2C[C@@H]3c4cc(NS(C)(=O)=O)ccc4O[C@@H]3[C@H](CO)O2)CC1 | 9.51%
21 | O=C(Nc1ccc(C(=O)OC2CCCCC2)cc1)c1ccncc1 | 13.6%
22 | CCCCOc1ccc(S(=O)(=O)Nc2cccnc2)cc1 | 6.53%
23 | C[C@H]1CN([C@@H](C)CO)C(=O)c2cccc(NC(=O)c3ccncc3)c2O[C@@H]1CN(C)C(=O)Nc1cccc2ccccc12 | 0.94%
24 | C[C@H](CO)N1C[C@H](C)[C@@H](CN(C)C(=O)Nc2cccc3ccccc23)OCCCC[C@H](C)Oc2ccc(N(C)C)cc2C1=O | -30.6%
